Laboratory results reported in ChEMBL document CHEMBL3988442, “University of Dundee, Small-Polar-MMV Screening Library” (2021).
Out of some 66,000 compounds screened, about 960 (1.5%) showed an effect of 50% or more. This is one part of a sample in which strong results are shown more often than they occur.

Test system: Trypanosoma brucei
Assay: Trypanosoma brucei 72 hour study
Type: functional, organism-based
Design: scale not given: in the data most compounds retested in dose-response had high values

Row | Compound | Percent Effect (30 µM, 30.03 µM) [%] | Percent Effect (30.3 µM, […]) [%]
1 | O=C(Nc1cccnc1)[C@H]1CN(Cc2nccs2)C[C@H]2OCC[C@@H]12.O=C(O)C(F)(F)F.O=C(O)C(F)(F)F.O=C(O)C(F)(F)F | 6.623 | –
2 | CCOC(=O)[C@@H]1[C@@H](c2ccccc2)CN2CCNC[C@H]12 | – | -24.8
3 | CN(c1ncccc1C#N)C1CCN(CCc2ccncc2)CC1 | -5.163 | –
4 | COc1cc(C2SCC(=O)Nc3[nH]ncc32)c(OC)c2c1OCO2 (stereo not drawn) | – | 5.203
5 | CCC1CCCCN1CCc1ccncc1 (stereo not drawn) | – | 96.43
6 | COc1cc(C2SCC(=O)Nc3n[nH]cc32)cc(OC)c1O (stereo not drawn) | 53.45 | –
7 | Cc1cccc(CN2CCC[C@@H]3CN(C(=O)c4ccco4)C[C@@H]32)n1.O=C(O)C(F)(F)F | -18.06 | –
8 | CCN1C[C@@H]2[C@@H](OC)CCN(C(=O)Cc3ccsc3)[C@@H]2C1.O=C(O)C(F)(F)F | – | -11
9 | Cc1ccc2c(c1)C(NC1CC1)CC21CCNCC1.Cl (stereo not drawn) | – | 51.53
10 | O=C(O)C(F)(F)F.c1cnc(N2C[C@H]3CCN(Cc4ccncc4)C[C@H]3C2)nc1 | – | -2.942
11 | CC1CN(CCc2ccncc2)CCO1 (stereo not drawn) | -38.53 | –
12 | O=C(O)C(F)(F)F.O=C(O)C(F)(F)F.O=C(O)C(F)(F)F.c1cc(COC[C@]23COC[C@H]2CN(Cc2ccncc2)C3)ccn1 | -36.39 | –
13 | CC(C)CN1CCC2(C1)CN(c1ncccn1)C2.O=C(O)C(F)(F)F | -1.682 | –
14 | O=C(NC[C@]12COC[C@H]1CN(Cc1cccnc1)C2)c1ccsc1.O=C(O)C(F)(F)F.O=C(O)C(F)(F)F | 39.91 | –
15 | Cc1cc(N2CCC(NC(C)Cc3ccsc3)CC2)nc(N)n1 (stereo not drawn) | 101 | –
16 | Cc1cccc(CN2C[C@@H]3COC[C@H](NS(C)(=O)=O)[C@@H]3C2)n1.O=C(O)C(F)(F)F.O=C(O)C(F)(F)F | – | -15.48
17 | O=C(O)C(F)(F)F.O=C(O)C(F)(F)F.c1ccc(N2CC[C@@H]3CN(Cc4ccncc4)CCO[C@@H]3C2)cc1 | – | 99.05
18 | COc1c(C2SCC(=O)Nc3[nH]ncc32)cc2c(c1OC)OCO2 (stereo not drawn) | – | 46.19
19 | COc1ccc(C2SCC(=O)Nc3n[nH]cc32)c(OC)c1OC (stereo not drawn) | -21.04 | –
20 | COC(=O)c1ccc(C2SCC(=O)Nc3c2cnn3C2CCCC2)cc1 (stereo not drawn) | 9.206 | –
21 | Cn1nc(CN2CCCCC(N)C2)c2c(Cl)cccc21 (stereo not drawn) | – | 88.2

Row | Compound | Percent Effect (30 µM, 30.03 µM) [%] | Percent Effect (30.3 µM, […]) [%]
22 | Cc1cccc(-c2ncc(CNC(C)Cc3ccncc3)cn2)c1 (stereo not drawn) | – | -157.2
23 | COc1ccccc1C1SCC(=O)Nc2n[nH]cc21 (stereo not drawn) | 40.76 | –
24 | COc1ccc(OC)c(C2SCC(=O)Nc3n[nH]cc32)c1 (stereo not drawn) | 38.65 | –
25 | COCCN1CCN(S(C)(=O)=O)Cc2ccc(C)nc21.O=C(O)C(F)(F)F | – | -28.84
26 | CN1CC2(CCNCC2)CC1C(=O)NCCCNc1cccnc1 (stereo not drawn) | – | -6.231
27 | Cc1cc(CN2C[C@@H]3COC[C@H](C(=O)N4CCCCO4)[C@@H]3C2)no1.O=C(O)C(F)(F)F | – | -104.8
28 | CNC(=O)c1ccc2c(c1)C1(CCN(C(C)C)CC1)C(=O)N2.O=C(O)C(F)(F)F | – | -29.31
29 | COc1cc(OC)c(C2SCC(=O)Nc3n[nH]cc32)cc1OC (stereo not drawn) | 60.77 | –
30 | O=C(O)C(F)(F)F.O=C(O)C(F)(F)F.c1cc(COC[C@]23COC[C@H]2CN(CC2CCC2)C3)ccn1 | 51.43 | –
31 | O=C(C[C@@H]1COC[C@H]2CN(Cc3cccnc3)C[C@@H]12)NCC1CC1.O=C(O)C(F)(F)F.O=C(O)C(F)(F)F | – | -16.86
32 | O=C(O)C(F)(F)F.O=C(O)C(F)(F)F.O=C([C@H]1C[C@H]2OCC[C@H]2N(Cc2cccnc2)C1)N1CCCCO1 | – | -300.7
33 | Cc1cccc(-c2ncc(CNC(C)Cc3ncccc3C)cn2)c1 (stereo not drawn) | – | -134.7
34 | O=C(O)C(F)(F)F.O=C(O)C(F)(F)F.c1cc(COC[C@]23COC[C@H]2CN(Cc2ccsc2)C3)ccn1 | 16.71 | –
35 | Cc1noc(C)c1CN1C[C@@H]2COC[C@@H](C(=O)N3CCCO3)[C@@H]2C1 | – | 79.91
36 | Cc1noc(C)c1CN1CC[C@H]2OCC[C@@]2(C(=O)N2CCCC2)C1.O=C(O)C(F)(F)F | -22.78 | –
37 | Cc1nc(CN2CCO[C@@H]3CC(COc4ccccn4)C[C@H]32)cs1.O=C(O)C(F)(F)F.O=C(O)C(F)(F)F (stereo partly drawn) | – | -42.66
38 | COCCN1CCC12CCN(C(=O)c1ccc(C)nc1)C2.O=C(O)C(F)(F)F (stereo not drawn) | – | 8.313
39 | CN1CCN(S(=O)(=O)c2cccc(F)c2)Cc2cccnc21.O=C(O)C(F)(F)F | – | -5.986
40 | O=C(O)C(F)(F)F.O=S(=O)(C1CC1)N1CCOC2(CCCN(Cc3ccccn3)C2)C1 (stereo not drawn) | – | -44.45
41 | Cc1ccc2c(c1)C1(CCNCC1)CC2NC1CC1.Cl.Cl (stereo not drawn) | – | 15.24
42 | COCCN1CCC2(COCc3cnc(-c4ccccc4)nc32)C1.O=C(O)C(F)(F)F (stereo not drawn) | – | -55.77

Row | Compound | Percent Effect (30 µM, 30.03 µM) [%] | Percent Effect (30.3 µM, […]) [%]
43 | OCC1N(Cc2ccco2)[C@H]2CC[C@]1(O)CC2 (stereo partly drawn) | – | -9.73
44 | CC(C)n1ccc2ccc(C(=O)NC3CN4CCC3CC4)cc21 (stereo not drawn) | -12.75 | –
45 | c1cnc(N2CCCC3(CCN(Cc4cccs4)C3)C2)nc1 (stereo not drawn) | – | -58.76
46 | CN1CC[C@H]2OCC[C@@]2(C(=O)NCCc2ccccn2)C1.O=C(O)C(F)(F)F.O=C(O)C(F)(F)F | – | -17.73
47 | O=C(O)C(F)(F)F.O=C(O)C(F)(F)F.O=C(O)C(F)(F)F.c1cncc(CN2CCN3C[C@H](Oc4cncnc4)C[C@H]3C2)c1 | – | -85.06
48 | Fc1ccccc1CN1CCCC2(CCN(c3ncccn3)C2)C1 (stereo not drawn) | – | 102.7
49 | Cc1cccc(CN2C(=O)C[C@H]3[C@@H]2CCN3CC2CC2)n1.O=C(O)C(F)(F)F.O=C(O)C(F)(F)F | – | 9.244
50 | COCCN1CCN(c2ccc(C)nn2)Cc2ccc(C)nc21.O=C(O)C(F)(F)F.O=C(O)C(F)(F)F | – | 6.262
51 | CCC1CNCc2cc3c(OC)ccc(OC)c3nc2O1 (stereo not drawn) | – | 8.287
52 | COc1cc(C2SCC(=O)Nc3[nH]ncc32)cc2c1OCO2 (stereo not drawn) | – | 86.32
53 | COc1cc(C2SCC(=O)Nc3ccsc32)cc(OC)c1O (stereo not drawn) | 23.79 | –
54 | COCCN1CCN(c2cccc(C)n2)Cc2ccc(C)nc21.O=C(O)C(F)(F)F.O=C(O)C(F)(F)F | – | 60.56
55 | O=C1CSC(c2ccc3c(c2)OCO3)c2cnn(C3CCCCC3)c2N1 (stereo not drawn) | 6.351 | –
56 | O=C(O)C(F)(F)F.O=C(O)C(F)(F)F.c1cnc(N2CC[C@@H]3CN(Cc4ccncc4)CCO[C@@H]3C2)nc1 | – | -15.11
57 | O=C(O)C1CC2(CCN(c3nccc4ccccc34)CC2)CN1 (stereo not drawn) | 23.73 | –
58 | O=C(C1CCOCC1)N1C[C@H]2CNC[C@H]2C1 | – | 14.48
59 | CCC1CNCc2cc3c(C)ccc(C)c3nc2O1 (stereo not drawn) | – | 58.28
60 | CC(Cc1cccc(F)c1)NCc1cnc(N2CCN(C)CC2)nc1 (stereo not drawn) | 94.94 | –
61 | c1cnc(N2CCCC3(CCN(Cc4ccsc4)C3)C2)nc1 (stereo not drawn) | 44.57 | –
62 | Cc1cccc(CN2CC[C@H]3OCC[C@@]3(C(=O)N3CCCO3)C2)n1.O=C(O)C(F)(F)F.O=C(O)C(F)(F)F | – | -52.48
63 | CCO[C@@H]1CC[C@H]2[C@H]1OCCN2CC1CCC1.O=C(O)C(F)(F)F | -19.35 | –

Row | Compound | Percent Effect (30 µM, 30.03 µM) [%] | Percent Effect (30.3 µM, […]) [%]
64 | Cc1cc(N2CCC(NC(C)Cc3ccsc3)CC2)nc(C)n1 (stereo not drawn) | 18.53 | –
65 | Cn1ncc2c(NC3CN4CCC3CC4)nc(-c3ccncc3)nc21 (stereo not drawn) | – | 99.69
66 | CN(C)Cc1cncc2c1CCN(C1CCOCC1)C2.Cl.Cl.Cl | – | -35.22
67 | Cc1ccc2c(c1)C(NC(C)C)CC21CCNCC1.Cl (stereo not drawn) | – | -30.38
68 | O=C(Cc1ccccc1)N1CCC2(CCN2Cc2ccc(F)cc2)C1.O=C(O)C(F)(F)F (stereo not drawn) | – | 10.12
69 | CC(C)N(C)Cc1cncc2c1CCN(CC(=O)N(C)C)C2.Cl.Cl.Cl | – | 7.599
70 | Cc1cc(CC(C)NC2CCN(CC(C)C)CC2)[nH]n1 (stereo not drawn) | 11.44 | –
71 | Cn1ccc2c(C(=O)NC3CN4CCC3CC4)cccc21 (stereo not drawn) | -26.79 | –
72 | O=C(NCc1cnn2cccnc12)C1CC2(CCNCC2)CN1 (stereo not drawn) | 54.89 | –
73 | Cc1noc(C)c1CN1C[C@@H]2COC[C@H](C(=O)N3CCCO3)[C@@H]2C1 | – | -103.2
74 | CN(C)CCN1CCN(Cc2cccs2)Cc2cccnc21.O=C(O)C(F)(F)F.O=C(O)C(F)(F)F.O=C(O)C(F)(F)F | – | -59.56
75 | O=C(NCc1ccccn1)[C@]12COC[C@H]1CN(Cc1ccsc1)C2.O=C(O)C(F)(F)F.O=C(O)C(F)(F)F | – | -46.8
76 | Fc1cccc(CN2CCC3(CCN3c3ncccn3)C2)c1.O=C(O)C(F)(F)F (stereo not drawn) | – | -29.27
77 | O=C1CSC(c2cccs2)c2cnn(C3CCCC3)c2N1 (stereo not drawn) | 106.7 | –
78 | Cl.Cl.NCC1[C@H]2CN(CCc3ccccc3)C[C@@H]12 (stereo partly drawn) | – | 0.5802
79 | COc1ncccc1CN1C[C@H]2CCN(c3ncccn3)C[C@H]2C1.O=C(O)C(F)(F)F | – | -7.481
80 | CN(C)CCOCc1cncc2c1CCN(C1CCOC1)C2.O=C(O)C(F)(F)F.O=C(O)C(F)(F)F.O=C(O)C(F)(F)F (stereo not drawn) | – | -50.42
81 | CCCN1C(=O)CC2(CCCNC2)C1=O.Cl (stereo not drawn) | – | -8.6
82 | CCc1ccc(CN2CC[C@@H]3NC(=O)CC[C@@H]32)o1.O=C(O)C(F)(F)F | – | -13.17
83 | COCc1cncc2c1CCN(Cc1cccs1)C2.O=C(O)C(F)(F)F.O=C(O)C(F)(F)F | – | -85.33
